Measurements published in PubChem BioAssay (EPA / NIEHS).
“And” between values parts separate entries of the source, which are not always exact repeats. Equal entries are not always repeated. More than one record can exist for a structure, and the calls need not agree. The source made the active and inactive calls. How the source made its calls: active means hit-call score of the fitted dose curve at least 0.9, where 1 is the maximum; inactive means score below 0.9.

Columns and labels:
[1] = read-out: Urokinase-type plasminogen activator receptor (uPAR), PLAUR (gene 5329); test: BSK_4H_uPAR: BioMAP Diversity Plus: 4H Assay for Urokinase-type plasminogen activator receptor (uPAR) Biomarker Activity (AID 2283030); conditions: primary human endothelial cells (HUVEC); actives raise or lower the signal
In short: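 Human umbilical vein endothelial cells in the 4H system, 24 h after chemical dosing. Cell-surface uPAR measured by ELISA, fitted in both directions versus DMSO; cytotoxicity checked by SRB total protein in parallel cultures.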

[2] = read-out: Vascular endothelial growth factor receptor 2 (Homo sapiens) (UniProt P35968); test: BSK_4H_VEGFRII: BioMAP Diversity Plus: 4H Assay for Vascular endothelial growth factor receptor 2 (VEGFR2) Biomarker Activity (AID 2283031); conditions: primary human endothelial cells (HUVEC); actives raise or lower the signal
In short: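 Primary human umbilical vein endothelial cells (4H system), 24 h exposure; cell-surface VEGFR2 measured by ELISA. Bidirectional fitting versus DMSO; cytotoxicity checked in parallel by SRB total-protein staining.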

[3] = read-out: Vascular cell adhesion molecule 1 (VCAM1), VCAM1 (gene 7412); test: BSK_4H_VCAM1: BioMAP Diversity Plus: 4H Assay for Vascular cell adhesion molecule 1 (VCAM1) Biomarker Activity (AID 2283033); conditions: primary human endothelial cells (HUVEC); actives raise or lower the signal
In short: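 Primary human umbilical vein endothelial cells, 4H stimulation system, treated for 24 h; cell-surface VCAM-1 quantified by ELISA. Bidirectional fitting against DMSO; cytotoxicity tracked by SRB total-protein staining in parallel cultures.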

[4] = read-out: Interferon-gamma inducible Protein 10 (IP10), CXCL10 (gene 3627); test: BSK_BE3C_IP10: BioMAP Diversity Plus: BE3C Assay for Interferon-gamma inducible Protein 10 (IP10) Biomarker Activity (AID 2283034); conditions: primary human bronchial epithelial cells; actives raise or lower the signal
In short: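 Primary human bronchial epithelial cells, with IP-10 measured by ELISA 24 hours after chemical dosing. Bidirectional fit against DMSO; cytotoxicity checked by SRB total protein staining in parallel cultures.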

[5] = read-out: Transforming growth factor beta 1 (TGFb1), TGFB1 (gene 7040); test: BSK_BE3C_TGFb1: BioMAP Diversity Plus: BE3C Assay for Transforming growth factor beta 1 (TGFb1) Biomarker Activity (AID 2283036); conditions: primary human bronchial epithelial cells; actives raise or lower the signal
In short: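 Primary human bronchial epithelial cells dosed with chemical; TGF-b1 measured by ELISA 24 h after dosing. Bidirectional curve fitting against DMSO negative control; SRB total-protein staining in parallel cultures gauged cytotoxicity.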

[6] = read-out: Plasminogen activator inhibitor-1 (PAI1), SERPINE1 (gene 5054); test: BSK_BE3C_PAI1: BioMAP Diversity Plus: BE3C Assay for Plasminogen activator inhibitor-1 (PAI1) Biomarker Activity (AID 2283037); conditions: primary human bronchial epithelial cells; actives raise or lower the signal
In short: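 Primary human bronchial epithelial cells (BE3C system) exposed 24 h; PAI-1 quantified by ELISA. Parallel sulforhodamine B staining of total protein flags cytotoxicity. Bidirectional fit versus DMSO.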

[7] = read-out: urokinase plasminogen activator (uPA), PLAU (gene 5328); test: BSK_BE3C_uPA: BioMAP Diversity Plus: BE3C Assay for urokinase plasminogen activator (uPA) Biomarker Activity (AID 2283038); conditions: primary human bronchial epithelial cells; actives raise or lower the signal
In short: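 Primary human bronchial epithelial cells, uPA measured by ELISA 24 h after dosing. Bidirectional change relative to DMSO; cytotoxicity checked in parallel cultures by sulforhodamine B total-protein staining.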

[8] = read-out: Urokinase-type plasminogen activator receptor (uPAR), PLAUR (gene 5329); test: BSK_BE3C_uPAR: BioMAP Diversity Plus: BE3C Assay for Urokinase-type plasminogen activator receptor (uPAR) Biomarker Activity (AID 2283039); conditions: primary human bronchial epithelial cells; actives raise or lower the signal
In short: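 Primary human bronchial epithelial cells dosed for 24 h; uPAR quantified by ELISA with bidirectional fitting against DMSO. Overt cytotoxicity assessed in parallel cultures by SRB total-protein staining (0.1% SRB, 560 nm).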

[9] = read-out: Monokine induced gamma interferon (MIG), CXCL9 (gene 4283); test: BSK_BE3C_MIG: BioMAP Diversity Plus: BE3C Assay for Monokine induced gamma interferon (MIG) Biomarker Activity (AID 2283035); conditions: primary human bronchial epithelial cells; actives raise or lower the signal
In short: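 MIG level was determined by ELISA after 24 h chemical treatment of primary human bronchial epithelial cells. Values were fitted bidirectionally with DMSO as the negative control and activity baseline.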

Measured: AC50

CC1(C)CC(O)CC(C)(C)N1[O]
not listed: [9]
inactive: all other assays above

CCCCCCOC(=O)CCCCC(=O)OCCCCCC
not listed: [9]
inactive: all other assays above

Oc1ccc(/C=C/c2cc(O)cc(O)c2)cc1
active: [1] 1.24 µM | [8] 11.1 µM
not listed: [4] | [9]
inactive: all other assays above

O=C(Cl)c1c(Cl)c(Cl)c(C(=O)Cl)c(Cl)c1Cl
inactive: all assays above

CCOC(=O)C1=NN(c2ccc(Cl)cc2Cl)C(C)(C(=O)OCC)C1 (centres undefined)
not listed: [9]
inactive: all other assays above

CC=C(C)C=CC=C(C)C
active: [7] 0.0546 µM
not listed: [9]
inactive: all other assays above

O=C1CCCCCCCCCCC1
not listed: [9]
inactive: all other assays above

CC/C=C\C/C=C\C/C=C\CCCCCCCC(=O)OC
inactive: [2]
active: [1] 30.9 µM | [3] 29 µM | [4] 11.8 µM | [9] 29.6 µM | [5] 9.17 µM | [6] 25.5 µM | [7] 29.8 µM | [8] 28.8 µM

CC(C)[N+](C)(CCOC(=O)C1c2ccccc2Oc2ccccc21)C(C)C
not listed: [9]
inactive: all other assays above

C=C(C)C(=O)OCCCCCCCCCCCC
not listed: [9]
inactive: all other assays above

C[N+](C)(C)CCCNS(=O)(=O)C(F)(F)C(F)(F)C(F)(F)C(F)(F)C(F)(F)C(F)(F)C(F)(F)C(F)(F)F
active: [4] 30 µM and 43.7 µM | [7] 1.1 µM
inactive: [1] | [2] | [3] | [6] | [7] | [8]
